Screens from PubChem.
A549 tox: kills or reduces viability of A549 cells in Nrf2 counter-screen. A549 ARE-Fluc cells, CellTiter-Fluor viability, 18-24 h. Potency, µM (series often up to 46 µM), most hits filed as inhibitors. 0.16% of 390,000 active
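Cytotoxicity counterscreen: CellTiter-Fluor fluorescence was measured in A549 ARE_Fluc cells after 18-24 h of compound exposure in a concentration series. The subsequent BugLite luminescent read reports ARE-luciferase activity.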
TGFb SMAD3 inh: inhibitors of TGF-b signaling; Potency, µM (highest dose often 46.1 µM), actives largely listed as inhibitors; AID 588855; HepG2 CAGA-GFP TGF-b/SMAD3 reporter, GFP fluorescence, 18 h; TGF-beta stimulated, 500 pg/mL final; 1.2% of 410,000 active; also: nearly all actives have a fitted effect of over 65% in size
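Read-out: total well GFP (ex488/em500-530) summed from mean per-cell fluorescence. Cells: HEPG2 CAGA-GFP, 1% FBS DMEM, 18 h at 37 degrees C with 500 pg/mL final TGF-beta. Unstimulated wells served as the full-inhibition control; stimulated DMSO wells = 0%.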
Nrf2 block: blocks Nrf2 signaling | A549 ARE-Fluc reporter, luciferase luminescence, 18-24 h | 2.1% of 360,000 active | Potency, µM (highest dose often 46 µM), hits mostly inhibitors; also: nearly all actives have a fitted effect of over 60% in size
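A549 ARE_Fluc cells, 5000/well, 5% FBS OPTI-MEM; compounds in dose-response, 18-24 h at 37 °C/5% CO2; CellTiter-Fluor viability read (Ex 405/Em 525), then BugLite luciferase luminescence = Nrf2 activity.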
HepG2 tox: HepG2 cytotoxicity, counter-screen for TGF-b inhibitors; HepG2 CAGA-GFP viability, ATP luminescence, 18 h; Potency, µM (doses to about 46.1 µM), actives largely listed as cytotoxic; 0.76% of 410,000 active; AID 588856
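CellTiter-Glo luminescence gave cytotoxicity after 18 hours at 37 degrees C. The cells were HepG2 CAGA-GFP in 1% FBS DMEM, stimulated with 500 pg/mL TGF-beta after compound addition. %Activity was normalised to no-cell wells (complete cell-killing) and DMSO (no toxicity), and curves were fitted and classified.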
Nrf2 ARE act: activates Nrf2 signaling; AREc32 ARE-luciferase reporter (MCF7-derived line), luminescence, 24 h; Potency, µM (highest dose often 46.1 µM), actives largely listed as activators; 0.31% of 410,000 active; AID 624171; also: nearly all actives have a fitted effect of over 65% in size
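For detection, Steady-Glo was added and plates sat 30 min at RT; before that, AREc32_Fluc cells grown overnight in OPTI-MEM/5% FBS had been treated with 23 nL compound for 24 hr at 37 deg C.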
A number is an active result; - = inactive; ? = inconclusive; . = no result shown. Hits are enriched below; roughly 3.6% of the tested compounds scored in any of these assays. Calls follow the shape of the dose curve; as a rule, active = well fitted curve in the direction sought with a large enough effect; inconclusive = small, poorly fitted or top-dose-only effect, or another doubt; inactive = no such curve, though single readings can be large; an effect the other way counts as inactive or inconclusive.

SMILES	A549 tox	TGFb SMAD3 inh	Nrf2 block	HepG2 tox	Nrf2 ARE act
Cc1cccc(N2CCN(CC(=O)Nc3ccccc3[N+](=O)[O-])CC2)c1C	-	-	20.6µM	-	-
O=C1CN(CC(=O)N2CCCCC2)c2ccccc2O1	-	?	-	22µM	-
C=CCn1c(O)c(N=NC(=O)OCC)c2ccccc21	-	-	-	-	-
Cc1ccnc(N2CCC(C(=O)Nc3ccc(Oc4ccccc4)cc3)CC2)n1	-	-	-	-	-
O=C(Cc1ccccc1)NNC(=O)C1CCCC1	-	-	-	-	-
NC(=O)C1CCN(c2oc(-c3ccc(F)cc3)nc2S(=O)(=O)c2ccccc2)CC1	-	-	-	-	-
COc1ccc(OC)c2sc(N3CCN(C(=O)CCS(=O)(=O)c4ccc(F)cc4)CC3)nc12	-	-	.	-	-
OC(c1cc(F)cc(Cl)c1)c1ncc(-c2cccc(C(F)(F)F)c2)[nH]1 (centres undefined)	.	11µM	.	-	-
Cc1ccc(S(=O)(=O)N2CCN(c3ncnc4scc(-c5ccc(F)cc5)c34)CC2)cc1	-	-	?	-	-
Cc1ccnc(SCC(=O)NC2CCCCCC2)n1	-	-	-	-	-
Cc1ccccc1NC(=O)CSc1cn(CC(=O)N(C(C)C)C(C)C)c2ccccc12	-	-	-	-	-
COc1ccc(-c2cc(C3CCN(c4ccc(C(C)=O)cc4[N+](=O)[O-])CC3)[nH]n2)cc1	?	-	16.4µM	-	-
CC(C)(C)c1ccc(C(=O)NCCC(=O)Nc2ccc(S(=O)(=O)Nc3nccs3)cc2)cc1	-	-	-	-	-
CC(=O)OCC(=O)[C@@]1(O)CC[C@H]2[C@@H]3CCC4=CC(=O)CC[C@]4(C)[C@H]3C(=O)C[C@@]21C	-	-	-	-	-
CC(C)NC(=O)c1ccc(CN2CCC(Cc3ccccc3)CC2)cc1	-	-	-	-	-
O=C1c2[nH]nc(-c3ccccc3O)c2C(c2cccc(Cl)c2)N1Cc1ccco1 (centres undefined)	?	?	?	11µM	-
CC1=NN(c2nc(-c3ccc(C)cc3)cs2)C(=O)C1N=Nc1cccc(C)c1 (centres undefined)	-	-	-	-	-
COc1ccc(-c2ccc3c(c2)S(=O)(=O)c2cccc(C(=O)NC4CCCCC4)c2C3=O)cc1OC	-	-	?	-	-
COc1cccc(NS(=O)(=O)c2ccc3[nH]c4c(c3c2)CCCCCC4)c1	-	?	?	12.6µM	-
COC(=O)c1ccc2nc(C3CCCCC3)c(CC(C)(C)C)n2c1	.	?	.	10µM	-
CCCC[n+]1ccn(C2=C([O-])c3ccccc3C(=O)/C2=N\S(=O)(=O)c2ccc(Br)cc2)c1	?	6.31µM	?	-	-
COC(=O)/C=C1\NC(=O)C(C)S1 (centres undefined)	-	0.56µM	-	-	-
O=C(CNC(=O)c1ccco1)OC(C(=O)c1ccccc1)c1ccccc1 (centres undefined)	-	-	.	-	-
COCCSc1ccccc1C(=O)Nc1ccc(Br)cc1	-	-	-	-	-
CCCCn1c(SCc2ccccn2)nc2c1c(=O)n(C)c(=O)n2C	-	-	-	-	-
SMILES	A549 tox	TGFb SMAD3 inh	Nrf2 block	HepG2 tox	Nrf2 ARE act
C=C1C(=O)O[C@@]23[C@H]1CC[C@@H](C)[C@@H]2CC[C@@]1(C)O[C@@H]31	?	?	14.6µM	-	-
Cc1oc(-c2ccccc2)nc1C(=O)OCC(=O)NCc1ccc(Cl)cc1	-	-	-	-	-
O=C(Cc1cccs1)NNC(=S)NCc1ccc(Cl)cc1	-	-	-	-	-
CCOc1cc(CNCCSc2nnnn2C)cc(Br)c1OCc1ccccc1F	?	?	23µM	-	-
Cc1nn(-c2ccccc2)c(Cl)c1/C=C/C(=O)c1ccccc1	-	?	-	11µM	?
Cc1ccc(C2=[N+]([O-])C3(CCCCC3=O)N(O)C2(C)C)cc1 (centres undefined)	-	-	-	-	-
CCN(CCCNC(=O)c1cc2c(=O)[nH]c3ccc(C)cc3c2s1)Cc1ccccc1	?	11µM	-	13µM	-
O=C(CSc1nnc2c(Cl)cc(C(F)(F)F)cn12)N(Cc1ccccc1)Cc1ccccc1	-	-	-	11µM	-
CC(C)OCCCN1C(=O)c2[nH]nc(-c3ccccc3O)c2C1c1cccc(OCc2ccccc2)c1 (centres undefined)	?	?	?	16µM	-
COc1ccc(C(=O)N[C@H](C(=O)Nc2ccc(OC)nc2)C(C)C)cc1	-	-	-	-	-
